# Hit rate of the full screen: of about 5,500 compounds, about 2,000 (36%) were called active. Another 18% or so got no clear call; they are omitted. This is one part of the list. Values without a mark were called inactive. Cut-off read from the data, not from the text of the source: active = normalized growth mostly below about 0.91 (no sharp cut-off); inconclusive = no clear call, values can overlap the other calls; inactive = mostly above about 0.92.
# Assay: chemical genetic growth profiling, strain panel (AID 1159580);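 note: tested at 20 µM; growth read once vehicle control cultures reached saturation at 30 °C; 1 = growth at the plate median or of vehicle wells; lower values mean less growth of the strain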
# Details: S. cerevisiae deletion strains, growth OD
smiles,measurement,setting,value
O=c1c(-c2cc(O)c(O)c(O)c2)coc2cc(O)c(O)c(O)c12,normalized growth,"locus YAL021C, strain ccr4, active compounds read low",0.719 (active)
same,normalized growth,"locus YAL026C, strain drs2, active compounds read low",0.876 (active)
same,normalized growth,"locus YAL030W, strain snc1, active compounds read low",0.999
same,normalized growth,"locus YBL061C, strain skt5, active compounds read low",0.94
same,normalized growth,"locus YBR009C, strain hhf1, active compounds read low",0.975
same,normalized growth,"locus YBR021W, strain FUR4, active compounds read low",1.03
same,normalized growth,"locus YBR023C, strain chs3, active compounds read low",0.904 (active)
same,normalized growth,"locus YBR171W, strain sec66, active compounds read low",0.991
same,normalized growth,"locus YBR229C, strain ROT2, active compounds read low",0.812 (active)
same,normalized growth,"locus YBR231C, strain swc5, active compounds read low",0.826 (active)
same,normalized growth,"locus YBR279W, strain paf1, active compounds read low",0.97
same,normalized growth,"locus YCL011C, strain gbp2, active compounds read low",0.979
same,normalized growth,"locus YCL016C, strain dcc1, active compounds read low",0.99
same,normalized growth,"locus YCL029C, strain bik1, active compounds read low",0.751 (active)
same,normalized growth,"locus YCL061C, strain MRC1, active compounds read low",0.97
same,normalized growth,"locus YCL069W, strain vba3, active compounds read low",0.996
same,normalized growth,"locus YCR088W, strain abp1, active compounds read low",1.03
same,normalized growth,"locus YDL005C, strain med2, active compounds read low",1.02
same,normalized growth,"locus YDL035C, strain GPR1, active compounds read low",0.787 (active)
same,normalized growth,"locus YDL040C, strain nat1, active compounds read low",1.02
same,normalized growth,"locus YDL074C, strain BRE1, active compounds read low",0.698 (active)
same,normalized growth,"locus YDL101C, strain DUN1, active compounds read low",0.462 (active)
same,normalized growth,"locus YDL134C, strain PPH21, active compounds read low",0.777 (active)
same,normalized growth,"locus YDL185W, strain tfp1, active compounds read low",0.944
same,normalized growth,"locus YDL192W, strain arf1, active compounds read low",0.927
same,normalized growth,"locus YDR001C, strain nth1, active compounds read low",1.01
same,normalized growth,"locus YDR069C, strain doa4, active compounds read low",0.746 (active)
same,normalized growth,"locus YDR101C, strain arx1, active compounds read low",0.918
same,normalized growth,"locus YDR137W, strain rgp1, active compounds read low",0.716 (active)
same,normalized growth,"locus YDR159W, strain sac3, active compounds read low",0.981
same,normalized growth,"locus YDR162C, strain NBP2, active compounds read low",0.632 (active)
same,normalized growth,"locus YDR195W, strain ref2",0.993
same,normalized growth,"locus YDR297W, strain sur2, active compounds read low",0.987
same,normalized growth,"locus YDR318W, strain mcm21, active compounds read low",0.986
same,normalized growth,"locus YDR334W, strain swr1, active compounds read low",0.879 (active)
same,normalized growth,"locus YDR335W, strain msn5, active compounds read low",0.885 (active)
same,normalized growth,"locus YDR388W, active compounds read low",0.983
same,normalized growth,"locus YDR392W, strain spt3, active compounds read low",0.899
same,normalized growth,"locus YDR502C, strain sam2, active compounds read low",0.931
same,normalized growth,"locus YEL003W, strain gim4, active compounds read low",0.958
same,normalized growth,"locus YEL037C, strain rad23, active compounds read low",0.937
same,normalized growth,"locus YEL061C, strain CIN8 (second series), active compounds read low",1
same,normalized growth,"locus YEL061C, strain CIN8, active compounds read low",0.878 (active)
same,normalized growth,"locus YER015W, strain faa2, active compounds read low",0.919 (active)
same,normalized growth,"locus YER016W, strain bim1, active compounds read low",1
same,normalized growth,"locus YER110C, active compounds read low",1
same,normalized growth,"locus YER111C, strain swi4, active compounds read low",0.731 (active)
same,normalized growth,"locus YER155C, strain BEM2 (second series), active compounds read low",0.935
same,normalized growth,"locus YER155C, strain BEM2, active compounds read low",0.991
same,normalized growth,"locus YER167W, strain BCK2, active compounds read low",0.972
same,normalized growth,"locus YFR010W, strain ubp6, active compounds read low",0.915
same,normalized growth,"locus YGL078C, strain dbp3, active compounds read low",0.991
same,normalized growth,"locus YGL086W, strain mad1, active compounds read low",0.923 (active)
same,normalized growth,"locus YGL167C, strain pmr1, active compounds read low",1
same,normalized growth,"locus YGL173C, strain kem1, active compounds read low",0.872 (active)
same,normalized growth,"locus YGL227W, strain vid30, active compounds read low",1.05
same,normalized growth,"locus YGL240W, strain doc1, active compounds read low",1.04
same,normalized growth,"locus YGL248W, strain PDE1, active compounds read low",0.851 (active)
same,normalized growth,"locus YGL253W, strain hxk2, active compounds read low",0.878 (active)
same,normalized growth,"locus YGR078C, strain PAC10, active compounds read low",0.817 (active)
same,normalized growth,"locus YGR135W, strain pre9, active compounds read low",0.917
same,normalized growth,"locus YGR229C, strain SMI1, active compounds read low",0.328 (active)
same,normalized growth,"locus YGR252W, strain gcn5, active compounds read low",0.853
same,normalized growth,"locus YHR013C, strain ard1, active compounds read low",0.88
same,normalized growth,"locus YHR027C, strain rpn1, active compounds read low",0.893 (active)
same,normalized growth,"locus YHR030C, strain SLT2, active compounds read low",0.952
same,normalized growth,"locus YHR079C, strain IRE1 (second series), active compounds read low",0.922 (active)
same,normalized growth,"locus YHR094C, strain hxt1, active compounds read low",1.01
same,normalized growth,"locus YHR129C, strain ARP1, active compounds read low",0.869 (active)
same,normalized growth,"locus YHR142W, strain chs7, active compounds read low",0.808 (active)
same,normalized growth,"locus YHR200W, strain rpn10, active compounds read low",0.957
same,normalized growth,"locus YIL066C, strain RNR3, active compounds read low",0.774 (active)
same,normalized growth,"locus YIL073C, strain SPO22, active compounds read low",0.686
same,normalized growth,"locus YIL125W, strain kgd1, active compounds read low",1
same,normalized growth,"locus YIR030C, strain dcg1, active compounds read low",1
same,normalized growth,"locus YJL092W, strain hpr5, active compounds read low",1.01
same,normalized growth,"locus YJL095W, strain BCK1 (second series), active compounds read low",0.986
same,normalized growth,"locus YJL095W, strain BCK1, active compounds read low",0.331 (active)
same,normalized growth,"locus YJL115W, strain asf1, active compounds read low",1.01
same,normalized growth,"locus YJL129C, strain trk1, active compounds read low",1.03
same,normalized growth,"locus YJL134W, strain LCB3, active compounds read low",0.943
same,normalized growth,"locus YJL154C, strain vps35, active compounds read low",1.01
same,normalized growth,"locus YJL164C, strain tpk1, active compounds read low",0.949
same,normalized growth,"locus YJL166W, strain qcr8, active compounds read low",0.921
same,normalized growth,"locus YJL168C, strain set2, active compounds read low",0.982
same,normalized growth,"locus YJL187C, strain SWE1 (second series), active compounds read low",0.282 (active)

# Source: PubChem BioAssay AID1159580 (chemical genetic matrix, 2015)
